Assay results from PubChem BioAssay AID1159580 (chemical genetic matrix, 2015).
Hit rate of the full screen: of about 5,500 compounds, about 2,000 (36%) were called active. Another 18% or so got no clear call; they are omitted. Cut-off read from the data, not from the text of the source: active = normalized growth mostly below about 0.91 (no sharp cut-off); inconclusive = no clear call, values can overlap the other calls; inactive = mostly above about 0.92. The list shows a part of the results.

Test: chemical genetic growth profiling, strain panel (AID 1159580);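 note: tested at 20 µM; growth read once vehicle control cultures reached saturation at 30 °C; 1 = growth at the plate median or of vehicle wells; lower values mean less growth of the strain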
Conditions: growth OD

Measured: normalized growth

Cc1onc(-c2ccccc2)c1C(=O)NC1C(=O)N2[C@@H]1SC(C)(C)[C@@H]2C(=O)O (some centres not stated)
inactive: S. cerevisiae deletion strains, locus YJR075W, strain HOC1, hits give low values 1.02 | S. cerevisiae deletion strains, locus YKL009W, strain mrt4, hits give low values 1.01 | S. cerevisiae deletion strains, locus YKL068W, hits give low values 1.01 | S. cerevisiae deletion strains, locus YKL085W, strain MDH1 (second series), hits give low values 1.01 | S. cerevisiae deletion strains, locus YKL085W, strain MDH1, hits give low values 1.01 | S. cerevisiae deletion strains, locus YKL160W, strain elf1, hits give low values 1.06 | S. cerevisiae deletion strains, locus YKL190W, strain CNB1, hits give low values 1.01 | S. cerevisiae deletion strains, locus YKR001C, strain vps1, hits give low values 1.01 | S. cerevisiae deletion strains, locus YKR026C, strain gcn3, hits give low values 1.02 | S. cerevisiae deletion strains, locus YKR091W, strain srl3, hits give low values 1.01 | S. cerevisiae deletion strains, locus YLL001W, strain dnm1, hits give low values 1.02 | S. cerevisiae deletion strains, locus YLL026W, hits give low values 1.01 | S. cerevisiae deletion strains, locus YLL041C, strain sdh2, hits give low values 1.01 | S. cerevisiae deletion strains, locus YLR027C, strain aat2, hits give low values 1.01 | S. cerevisiae deletion strains, locus YLR039C, strain RIC1, hits give low values 1.01 | S. cerevisiae deletion strains, locus YLR058C, strain SHM2, hits give low values 1.01 | S. cerevisiae deletion strains, locus YLR102C, strain apc9, hits give low values 1 | S. cerevisiae deletion strains, locus YLR113W, strain HOG1, hits give low values 0.975 | S. cerevisiae deletion strains, locus YLR221C, strain rsa3, hits give low values 1.03 | S. cerevisiae deletion strains, locus YLR258W, strain gsy2, hits give low values 1.02 | S. cerevisiae deletion strains, locus YLR262C, strain YPT6 (second series), hits give low values 1.05 | S. cerevisiae deletion strains, locus YLR262C, strain YPT6, hits give low values 1.04 | S. cerevisiae deletion strains, locus YLR268W, strain sec22, hits give low values 1.05 | S. cerevisiae deletion strains, locus YLR320W, strain mms22, hits give low values 1.04 | S. cerevisiae deletion strains, locus YLR330W, strain CHS5, hits give low values 1.01 | S. cerevisiae deletion strains, locus YLR342W, strain FKS1 (second series), hits give low values 1.01 | S. cerevisiae deletion strains, locus YLR342W, strain FKS1, hits give low values 1.02 | S. cerevisiae deletion strains, locus YLR357W, strain rsc2, hits give low values 1.09 | S. cerevisiae deletion strains, locus YLR370C, strain arc18, hits give low values 1.02 | S. cerevisiae deletion strains, locus YLR371W, strain rom2, hits give low values 1.01 | S. cerevisiae deletion strains, locus YLR384C, strain iki3, hits give low values 1.03 | S. cerevisiae deletion strains, locus YLR418C, strain cdc73, hits give low values 0.998 | S. cerevisiae deletion strains, locus YML016C, strain PPZ1, hits give low values 1.01 | S. cerevisiae deletion strains, locus YML032C, strain rad52, hits give low values 1.03 | S. cerevisiae deletion strains, locus YML120C, strain ndi1, hits give low values 1.02 | S. cerevisiae deletion strains, locus YML124C, strain tub3, hits give low values 1.01 | S. cerevisiae deletion strains, locus YMR058W, strain fet3, hits give low values 1.01 | S. cerevisiae deletion strains, locus YMR078C, strain ctf18, hits give low values 1.01 | S. cerevisiae deletion strains, locus YMR125W, strain sto1, hits give low values 1.02 | S. cerevisiae deletion strains, locus YMR129W, hits give low values 1.01 | S. cerevisiae deletion strains, locus YMR205C, strain PFK2, hits give low values 1.05 | S. cerevisiae deletion strains, locus YMR223W, strain ubp8, hits give low values 0.975 | S. cerevisiae deletion strains, locus YMR231W, strain pep5, hits give low values 1.02 | S. cerevisiae deletion strains, locus YMR263W, strain SAP30, hits give low values 1.01 | S. cerevisiae deletion strains, locus YMR307W, strain GAS1, hits give low values 0.981 | S. cerevisiae deletion strains, locus YNL067W, strain RPL9B, hits give low values 1.02 | S. cerevisiae deletion strains, locus YNL071W, strain lat1, hits give low values 1.01 | S. cerevisiae deletion strains, locus YNL128W, strain TEP1, hits give low values 1 | S. cerevisiae deletion strains, locus YNL153C, strain GIM3, hits give low values 1.01 | S. cerevisiae deletion strains, locus YNL183C, strain NPR1, hits give low values 0.946 | S. cerevisiae deletion strains, locus YNL209W, strain ssb2, hits give low values 1.01 | S. cerevisiae deletion strains, locus YNL233W, strain BNI4, hits give low values 1 | S. cerevisiae deletion strains, locus YNL248C, strain rpa49, hits give low values 1.01 | S. cerevisiae deletion strains, locus YNL250W, strain rad50, hits give low values 1.01 | S. cerevisiae deletion strains, locus YNL271C, strain bni1, hits give low values 1.01 | S. cerevisiae deletion strains, locus YNL298W, strain CLA4, hits give low values 1.02 | S. cerevisiae deletion strains, locus YNL307C, strain MCK1, hits give low values 1.01 | S. cerevisiae deletion strains, locus YNL322C, strain KRE1 (second series), hits give low values 1.03 | S. cerevisiae deletion strains, locus YNL322C, strain KRE1, hits give low values 1 | S. cerevisiae deletion strains, locus YNR049C, strain mso1, hits give low values 1.02 | S. cerevisiae deletion strains, locus YNR052C, strain pop2, hits give low values 1 | S. cerevisiae deletion strains, locus YOL006C, strain TOP1, hits give low values 1.02 | S. cerevisiae deletion strains, locus YOL012C, strain htz1 0.833 | S. cerevisiae deletion strains, locus YOL147C, strain pex11, hits give low values 1.01 | S. cerevisiae deletion strains, locus YOR001W, strain rrp6, hits give low values 0.971 | S. cerevisiae deletion strains, locus YOR061W, strain CKA2, hits give low values 1.01 | S. cerevisiae deletion strains, locus YOR069W, strain VPS5, hits give low values 1.01 | S. cerevisiae deletion strains, locus YOR070C, strain gyp1, hits give low values 1.02 | S. cerevisiae deletion strains, locus YOR080W, strain dia2, hits give low values 1.02 | S. cerevisiae deletion strains, locus YOR083W, strain WHI5, hits give low values 1.04 | S. cerevisiae deletion strains, locus YOR106W, strain vam3, hits give low values 1.03 | S. cerevisiae deletion strains, locus YOR136W, strain idh2, hits give low values 0.992 | S. cerevisiae deletion strains, locus YOR144C, strain elg1, hits give low values 1.01 | S. cerevisiae deletion strains, locus YOR184W, strain ser1, hits give low values 1.01 | S. cerevisiae deletion strains, locus YOR231W, strain MKK1, hits give low values 1.01 | S. cerevisiae deletion strains, locus YOR265W, strain rbl2, hits give low values 1.01 | S. cerevisiae deletion strains, locus YOR270C, strain vph1, hits give low values 1.02 | S. cerevisiae deletion strains, locus YOR290C, strain snf2, hits give low values 1.02 | S. cerevisiae deletion strains, locus YOR316C, strain cot1, hits give low values 1.01 | S. cerevisiae deletion strains, locus YPL051W, strain arl3, hits give low values 1.01 | S. cerevisiae deletion strains, locus YPL055C, strain LGE1, hits give low values 1.05 | S. cerevisiae deletion strains, locus YPL078C, strain atp4, hits give low values 1.01 | S. cerevisiae deletion strains, locus YPL106C, strain sse1, hits give low values 1.04 | S. cerevisiae deletion strains, locus YPL240C, strain hsp82, hits give low values 1.02 | S. cerevisiae deletion strains, locus YPL241C, strain CIN2, hits give low values 1.01 | S. cerevisiae deletion strains, locus YPL256C, strain CLN2, hits give low values 0.98 | S. cerevisiae deletion strains, locus YPR119W, strain clb2, hits give low values 1 | S. cerevisiae deletion strains, locus YPR141C, strain kar3, hits give low values 1.02 | S. cerevisiae deletion strains, locus YPR163C, strain tif3, hits give low values 1.02 | S. cerevisiae deletion strains, locus YPR167C, strain met16, hits give low values 1.01 | S. cerevisiae deletion strains, strain wtn01, hits give low values 1.04 | S. cerevisiae strains, strain wild type, hits give low values 1
